Assay results published in PubChem BioAssay.
The source made the active and inactive calls.

Columns and labels:
[1] = small molecules captured by biotinylated probe aFSTL3 – biochemical, small-molecule microarray, fluorescence 635/667, stem cell growth factor project, primary screen (AID 1064); settings: higher = more signal;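 also: measures binding of the biotinylated anti-FSTL3 antibody to printed compounds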
[2] = binders from COS7 lysate, DM2A8 probe, primary screen, torsin A project, cell lysate, small-molecule microarray, fluorescence 635/667 (AID 1065); settings: higher = more signal, COS7 lysate expressing mutant human TOR1A
[3] = small molecules captured by biotinylated probe aFGF2 – biochemical, small-molecule microarray, fluorescence 635/667, stem cell growth factor project, primary screen (AID 1067); settings: higher = more signal;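 also: measures binding of biotinylated aFGF2 protein to printed compounds on slides; z-score merges feature fluorescence and signal-to-noise across triplicate slides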
[4] = small molecules captured by biotinylated probe aFGF10 – biochemical, small-molecule microarray, fluorescence 635/667, stem cell growth factor project, primary screen (AID 1071); settings: higher = more signal;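 also: score merges 667 nm spot intensity and signal to noise from triplicate slides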
[5] = target: Neurogenic locus notch homolog protein 2 (Homo sapiens) (UniProt Q04721); assay: small molecules binding Notch2 protein – biochemical, small-molecule microarray, 635 nm fluorescence, stem cell growth factors, primary screen (AID 1073); settings: higher = more signal
[6] = target: Pro-neuregulin-1, membrane-bound isoform (Homo sapiens) (UniProt Q02297); assay: small molecules binding neuregulin-1 protein – biochemical, small-molecule microarray, fluorescence 635/667, psychiatric disease protein project, primary screen (AID 1075); settings: NRG1 binding, 635 nm fluorescence, higher = more signal;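 also: score combines 667 nm spot fluorescence with signal to noise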
[7] = test system: Neuregulin-1 EGF-like domain; assay: small molecules binding NRG1 EGF domain – biochemical, small-molecule microarray, 635 nm fluorescence, primary screen (AID 1081); settings: higher = more signal;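 also: binding of the protein to compounds printed on small-molecule microarray slides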
[8] = FRG1 expression reporter modulators in myotubes – cell-based, C2C12 myotubes, firefly/Renilla luciferase, luminescence, FRG1 inhibition for FSHD, primary screen (AID 1084); settings: FRG1 promoter luciferase, higher = more signal, called active from +8 up or from −8 down
[9] = small molecules captured by biotinylated probe aFST – biochemical, small-molecule microarray, fluorescence 635/667, stem cell growth factor project, primary screen (AID 1086); settings: higher = more signal;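 also: score merges 667 nm fluorescence with signal-to-noise of each printed compound spot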
[10] = binders of probe aHhip on microarray, primary screen, stem cell growth factor project, biochemical, small-molecule microarray, fluorescence 635/667 (AID 1087); settings: higher = more signal;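 also: score merges spot fluorescence at 667nm with spot signal to noise ratio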
[11] = test system: PRMT1 (protein arginine N-methyltransferase 1); assay: small molecules binding arginine methyltransferase PRMT1 – biochemical, small-molecule microarray, 635 nm fluorescence, primary screen (AID 1088); settings: higher = more signal;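 also: binding of Prmt1 protein to compounds spotted on small-molecule microarray slides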
[12] = growth effects on S. cerevisiae YJM789 – YJM789 clinical isolate, OD600, 24 h, basal, primary screen (AID 1089); settings: higher = more signal, called active from +8 up or from −8 down;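 also: growth of clinical yeast isolate S. cerevisiae YJM 789 seeded 1000 cells per well; test concentration not given here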
[13] = S. pombe growth modifiers, basal conditions – strain 972, OD600, 24 h, no modulator, primary screen (AID 1090);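 also: basal condition with compound alone and no growth modifier present; test concentration not given here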; settings: S. pombe 972 growth, higher = more signal, called active from +8 up or from −8 down
[14] = budding yeast growth modifiers under rapamycin – strain BY4716, OD600, 96 h, primary screen (AID 1091); also: test concentration not given here; settings: S. cerevisiae BY4716 + rapamycin, higher = more signal, called active from +8 up or from −8 down
[15] = target: Torsin-1A-interacting protein 2 (Homo sapiens) (UniProt Q8NFQ8); assay: small molecules binding lysate-expressed LULL1 – cell lysate, human LULL1 lysate, 635/667 nm fluorescence, primary screen (AID 1092); settings: small-molecule microarray, hLULL1 lysate binding, 635 nm fluorescence; higher = more signal;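 also: probe is lysate of COS7 cells overexpressing human LULL1; score merges per-feature 667 nm fluorescence with signal-to-noise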
[16] = optical density change of DRC41 E. coli – strain DRC41, OD650, 24 h, E. coli filamentation project, primary screen (AID 1093);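 also: MC1000 strain lacking acrAB efflux and sulA so SOS filamentation is blocked; test concentration not given here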; settings: E. coli DRC41 growth, higher = more signal, called active from +8 up or from −8 down
[17] = probe aLefty2 binding to arrayed compounds – biochemical, biotinylated probe, 635/667 nm fluorescence, primary screen (AID 1094); settings: small-molecule microarray, higher = more signal;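 also: score merges spot fluorescence near 667 nm with spot signal-to-noise ratio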
[18] = test system: Noggin (protein binding on small-molecule microarray); assay: small molecules binding Noggin protein – biochemical, 635/667 nm fluorescence, primary screen (AID 1095); settings: 635 nm fluorescence, higher = more signal;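 also: score merges 667 nm feature fluorescence with signal to noise over triplicate slides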
[19] = target: Neurogenic locus notch homolog protein 3 (Homo sapiens) (UniProt Q9UM47); assay: small molecules binding NOTCH3 protein – biochemical, 635/667 nm fluorescence, primary screen (AID 1096); settings: small-molecule microarray, 635 nm fluorescence, higher = more signal
[20] = probe aEGFR binding to arrayed compounds – biochemical, biotinylated probe, 635/667 nm fluorescence, primary screen (AID 1097); settings: small-molecule microarray, higher = more signal;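 also: probe is a biotinylated anti-EGFR antibody binding compounds printed on slides; score combines fluorescence near 667 nm and signal to noise of each spot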

Pro-neuregulin-1, membrane-bound isoform (Homo sapiens), sequence (Q02297 whole entry, looked up, the tested form may be a part, canonical isoform): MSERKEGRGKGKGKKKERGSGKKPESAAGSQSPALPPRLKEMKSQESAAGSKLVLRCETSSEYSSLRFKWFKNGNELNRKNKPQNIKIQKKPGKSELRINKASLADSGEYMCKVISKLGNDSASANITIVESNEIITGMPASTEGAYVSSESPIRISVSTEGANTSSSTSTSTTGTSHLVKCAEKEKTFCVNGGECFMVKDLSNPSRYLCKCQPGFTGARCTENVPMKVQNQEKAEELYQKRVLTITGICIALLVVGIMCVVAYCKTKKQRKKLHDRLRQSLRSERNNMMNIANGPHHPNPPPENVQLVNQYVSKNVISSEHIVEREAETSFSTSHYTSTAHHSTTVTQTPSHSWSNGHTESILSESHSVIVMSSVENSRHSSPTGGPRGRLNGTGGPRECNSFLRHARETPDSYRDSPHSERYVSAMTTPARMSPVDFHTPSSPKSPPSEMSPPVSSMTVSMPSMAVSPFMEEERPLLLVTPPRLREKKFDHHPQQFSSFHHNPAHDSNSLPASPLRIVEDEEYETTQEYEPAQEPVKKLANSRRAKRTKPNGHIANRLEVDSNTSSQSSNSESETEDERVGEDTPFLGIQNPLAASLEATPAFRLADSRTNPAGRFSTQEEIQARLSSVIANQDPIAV
Neurogenic locus notch homolog protein 2 (Homo sapiens), sequence (Q04721 whole entry, looked up, canonical isoform): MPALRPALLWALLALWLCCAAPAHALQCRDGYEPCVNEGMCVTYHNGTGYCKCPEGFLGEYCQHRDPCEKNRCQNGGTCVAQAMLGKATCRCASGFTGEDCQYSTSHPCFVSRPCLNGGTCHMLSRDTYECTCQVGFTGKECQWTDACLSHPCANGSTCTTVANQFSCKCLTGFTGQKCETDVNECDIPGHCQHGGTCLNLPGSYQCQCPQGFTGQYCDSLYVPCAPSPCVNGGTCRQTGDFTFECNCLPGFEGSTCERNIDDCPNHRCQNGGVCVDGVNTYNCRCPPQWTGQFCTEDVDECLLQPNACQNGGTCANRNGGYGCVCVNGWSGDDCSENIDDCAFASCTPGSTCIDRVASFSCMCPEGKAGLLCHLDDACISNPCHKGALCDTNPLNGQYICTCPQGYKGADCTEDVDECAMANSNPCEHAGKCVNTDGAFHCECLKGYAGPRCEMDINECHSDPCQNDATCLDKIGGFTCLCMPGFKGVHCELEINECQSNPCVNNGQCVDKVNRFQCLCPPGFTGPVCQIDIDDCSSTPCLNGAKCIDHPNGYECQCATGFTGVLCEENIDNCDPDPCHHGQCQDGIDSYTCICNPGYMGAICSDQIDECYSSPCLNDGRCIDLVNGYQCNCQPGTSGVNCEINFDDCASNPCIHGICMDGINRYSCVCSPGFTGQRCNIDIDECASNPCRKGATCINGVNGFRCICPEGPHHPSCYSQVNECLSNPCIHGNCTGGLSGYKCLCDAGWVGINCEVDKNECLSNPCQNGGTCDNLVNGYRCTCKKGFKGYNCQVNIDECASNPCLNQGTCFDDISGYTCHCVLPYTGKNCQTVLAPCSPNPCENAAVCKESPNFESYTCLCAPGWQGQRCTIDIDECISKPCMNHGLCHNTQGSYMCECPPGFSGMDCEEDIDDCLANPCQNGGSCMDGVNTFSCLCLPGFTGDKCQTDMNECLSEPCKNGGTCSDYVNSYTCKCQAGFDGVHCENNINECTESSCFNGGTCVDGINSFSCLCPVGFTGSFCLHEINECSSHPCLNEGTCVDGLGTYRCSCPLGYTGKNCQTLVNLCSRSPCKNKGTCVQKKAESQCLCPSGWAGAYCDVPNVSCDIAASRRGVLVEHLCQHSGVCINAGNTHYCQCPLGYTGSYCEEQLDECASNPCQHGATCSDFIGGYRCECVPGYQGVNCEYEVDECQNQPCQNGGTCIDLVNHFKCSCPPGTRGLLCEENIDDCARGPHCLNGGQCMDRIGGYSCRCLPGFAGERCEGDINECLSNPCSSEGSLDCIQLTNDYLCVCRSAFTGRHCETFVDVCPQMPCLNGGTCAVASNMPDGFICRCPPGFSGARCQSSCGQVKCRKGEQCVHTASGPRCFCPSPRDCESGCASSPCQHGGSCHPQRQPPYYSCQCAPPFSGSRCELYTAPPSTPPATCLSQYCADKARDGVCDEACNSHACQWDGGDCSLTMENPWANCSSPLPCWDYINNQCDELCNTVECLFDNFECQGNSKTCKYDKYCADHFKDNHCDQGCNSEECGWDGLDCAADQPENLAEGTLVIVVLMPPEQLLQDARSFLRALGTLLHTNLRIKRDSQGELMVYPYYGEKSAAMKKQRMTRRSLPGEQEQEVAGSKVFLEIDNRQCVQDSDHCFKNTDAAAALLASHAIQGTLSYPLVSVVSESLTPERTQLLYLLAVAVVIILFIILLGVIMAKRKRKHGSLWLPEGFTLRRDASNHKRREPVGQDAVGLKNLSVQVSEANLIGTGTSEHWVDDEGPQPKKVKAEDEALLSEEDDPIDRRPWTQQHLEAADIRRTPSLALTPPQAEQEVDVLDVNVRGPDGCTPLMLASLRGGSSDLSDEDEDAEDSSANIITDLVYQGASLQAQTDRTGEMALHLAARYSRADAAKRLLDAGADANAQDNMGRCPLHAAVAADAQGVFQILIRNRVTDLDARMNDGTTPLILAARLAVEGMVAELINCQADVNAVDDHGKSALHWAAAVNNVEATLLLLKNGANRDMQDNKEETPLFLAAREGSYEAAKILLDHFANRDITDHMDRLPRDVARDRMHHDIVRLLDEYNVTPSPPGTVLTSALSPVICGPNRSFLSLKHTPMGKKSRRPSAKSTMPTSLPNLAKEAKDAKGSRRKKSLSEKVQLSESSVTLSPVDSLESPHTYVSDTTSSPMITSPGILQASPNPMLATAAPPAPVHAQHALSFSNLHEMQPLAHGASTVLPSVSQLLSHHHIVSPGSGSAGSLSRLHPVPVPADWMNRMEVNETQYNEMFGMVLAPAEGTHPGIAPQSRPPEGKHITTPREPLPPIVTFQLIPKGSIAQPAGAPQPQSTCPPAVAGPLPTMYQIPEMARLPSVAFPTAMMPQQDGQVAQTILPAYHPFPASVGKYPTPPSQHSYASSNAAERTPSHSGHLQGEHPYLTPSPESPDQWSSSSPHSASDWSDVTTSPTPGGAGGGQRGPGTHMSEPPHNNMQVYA
Torsin-1A-interacting protein 2 (Homo sapiens), sequence (Q8NFQ8 whole entry, looked up): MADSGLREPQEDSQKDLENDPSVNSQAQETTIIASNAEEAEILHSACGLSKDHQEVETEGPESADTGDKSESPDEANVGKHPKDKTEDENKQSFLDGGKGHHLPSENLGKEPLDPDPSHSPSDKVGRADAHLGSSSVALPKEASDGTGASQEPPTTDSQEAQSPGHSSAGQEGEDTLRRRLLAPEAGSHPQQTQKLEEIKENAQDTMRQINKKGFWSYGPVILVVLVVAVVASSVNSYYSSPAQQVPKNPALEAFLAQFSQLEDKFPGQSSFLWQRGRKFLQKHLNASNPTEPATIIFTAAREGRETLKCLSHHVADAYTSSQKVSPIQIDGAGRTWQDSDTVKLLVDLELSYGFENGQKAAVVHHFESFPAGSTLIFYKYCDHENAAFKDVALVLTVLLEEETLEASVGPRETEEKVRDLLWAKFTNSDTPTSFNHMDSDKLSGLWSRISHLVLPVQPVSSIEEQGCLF

Row | Structure (SMILES) | composite z-score [1] | composite z-score [2] | composite z-score [3] | composite z-score [4] | composite z-score [5] | composite z-score [6] | composite z-score [7] | z-score [8] | composite z-score [9] | composite z-score [10] | composite z-score [11] | z-score [12] | z-score [13] | z-score [14] | composite z-score [15] | z-score [16] | composite z-score [17] | composite z-score [18] | composite z-score [19] | composite z-score [20]
1 | COCCOC(=O)N1C(=O)[C@@]2(c3cc(C#CCNC(N)=O)ccc31)[C@H](C(=O)NC[C@H](O)c1ccccc1)[C@H]1C(=O)O[C@H](c3ccccc3)[C@H](c3ccccc3)N1[C@@H]2c1ccc(O)cc1 | 0.464 | 0.256 | -0.031 | 0.462 | -0.26 | 0.8 | 0.442 | 0.803 (inactive) | 0.24 | -0.191 | 1.54 | -0.124 (inactive) | -2.42 (inactive) | 0.893 (inactive) | 1.5 | 2 (inactive) | -0.104 | 0.737 | 0.698 | -0.132
2 | C=C[C@H](OC)[C@@H](OC(=O)Nc1ccc(OC)cc1)c1ccc(OC)c(O)c1 | 1.46 | -0.68 | -0.209 | -1.29 | -2.83 | 0.272 | 0.843 | 1.51 (inactive) | -1.11 | -0.487 | -1.07 | 0.698 (inactive) | -0.133 (inactive) | 0.551 (inactive) | -0.0649 | 2.09 (inactive) | -0.21 | -1.8 | -0.805 | -0.373
3 | COc1ccc([Si](C)(C)[C@H]2[C@H](CC(=O)N(CCO)Cc3ccccc3)O[C@@]3(C(=O)N(Cc4ccc(N5CCC5=O)cc4)c4ccccc43)[C@@H]2C)cc1 | 0.278 | 0.323 | -0.128 | -1.07 | -0.741 | 1.02 | 0.469 | -2.75 (inactive) | -0.336 | -0.226 | 0.499 | 0.478 (inactive) | 0.617 (inactive) | 1.96 (inactive) | 0.953 | 1.48 (inactive) | -0.166 | -0.156 | -0.813 | -0.302
